Most compounds without a hit are left out; they make up all but 8.8% or so of the library.
HT1080 IDH1KD tx – qHTS for induction of synthetic lethality in tumor cells producing 2HG: qHTS for the HT-1080-IDH1KD cell line. hit rate 2% among 360,000. HT-1080 IDH1 knockdown viability, ATP luminescence, 48 h. AID 686971, 2013. Potency, µM (highest dose often 46.1 µM), for the others: at the highest dose activity, negative = toxicity, actives largely listed as cytotoxic;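 note: potency is the fitted concentration of half-maximal effect; 0% = DMSO wells and -100% = cell-free medium wells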
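% activity derives from luminescence (CellTiter-Glo), normalised to DMSO and no-cell wells. HT-1080-IDH1KD cells, 750/well, had 48 h compound exposure at 37 °C.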
IL-1B inflam inh – qHTS for Inhibitors of Inflammasome Signaling: IL-1-beta AlphaLISA Primary Screen; hit rate 4.7% among 360,000; AID 743279, 2014; THP-1 LPS/ATP IL-1B secretion, AlphaLISA, 16 h; stronger effect = lower value; activity change, % at 57.5 µM; in the data active = activity change below about -50%; inconclusive = mostly about -30% to -49%
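Secreted IL-1B measured by AlphaLISA bead assay after 16 h compound exposure of THP-1 cells; compounds (final up to 57.5 uM) added 1 h before LPS (250 ng/mL) and ATP (1.25 mM) stimulation; lower signal means less secretion.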
KB-3-1 cytotox – qHTS assay for MDR1-selective chemotherapeutics: Primary screen using the parental adenocarcinoma cell KB-3-1. KB-3-1 viability, CellTiter-Glo ATP luminescence, 72 h. Potency, µM (top dose mostly 46.1 µM), actives largely listed as cytotoxic. hit rate 1.4% among 400,000. AID 1347075, 2019; note: potency is the fitted concentration of half-maximal effect; nearly all actives have a fitted effect of over 60% in size
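Parental KB-3-1 viability, qHTS format: 72 h compound exposure, 37 °C; CellTiter-Glo; media-only wells and DMSO plates as controls; concentration-effect fits on corrected data.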
KB-V1 MDR tox – qHTS assay for MDR1-selective chemotherapeutics: Primary screen using the drug-selected MDR subline cells KB-V1; KB-V1 MDR cells viability, CellTiter-Glo, 72 h; Potency, µM (highest dose often 46.1 µM), most hits filed as cytotoxic; hit rate 3.4% among 400,000; note: potency is the fitted concentration of half-maximal effect; nearly all actives have a fitted effect of over 60% in size
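KB-V1 cells (P-gp-expressing MDR subline of KB-3-1) in phenol-red-free DMEM with 10% FBS were exposed to library compounds over a concentration series for 72 h at 37 degrees C. Viability read by CellTiter-Glo luminescence; concentration-effect curves fitted after normalization.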
HT1080NT lethal – qHTS for induction of synthetic lethality in tumor cells producing 2HG: qHTS for the HT-1080-NT fibrosarcoma cell line. hit rate 1.6% among 360,000. HT-1080-NT fibrosarcoma viability, CellTiter-Glo ATP luminescence, 48 h. Potency, µM (highest dose often 46.1 µM), inactives show top-dose activity, negative = less viability, actives largely listed as cytotoxic;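 note: NT is the 2HG producing partner of a matched IDH1 knockdown line; potency is the fitted concentration of half-maximal effect; 0% = DMSO-treated cells and -100% = media-only wells without cells; nearly all actives have a fitted effect of over 55% in size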
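HT-1080-NT; 750 cells/well; 5% FBS RPMI; 48 h compound, 37 degrees C; CellTiter-Glo luminescence; curve fitting and curve-class assignment.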
Active calls of the source: *; i = inactive; ? = inconclusive; · = no result shown; [ ] = dose if it differs, or a comment. Unless noted, calls come from the whole dose curve; as a rule, active = well fitted curve in the direction sought with a large enough effect; inconclusive = small, poorly fitted or top-dose-only effect, or another doubt; inactive = no such curve, though single readings can be large; an effect the other way counts as inactive or inconclusive. Unless noted, % is set by controls: 0 for no effect and ±100 for the full control effect.

SMILES	HT1080 IDH1KD tx	IL-1B inflam inh	KB-3-1 cytotox	KB-V1 MDR tox	HT1080NT lethal
COc1ccc(NC(=O)c2ccc3c(c2)CCN3S(=O)(=O)c2ccc(C)cc2)cc1Cl	·	·	i	i	·
Cc1ccc(S(=O)(=O)N2c3ccccc3OC(C(=O)OC(C)(C)C)(C(=O)OC(C)(C)C)C2CC(=O)c2ccccc2)cc1 (stereo unspecified)	-11%	-27	i	i	-4%
COc1ccc(S(=O)(=O)N2CCC(C)CC2)cc1OC	-5%	-7	i	i	-9%
CCCCCCCCCCCCCCCCn1cc[n+](C)c1	21µM*	-96*	4.1µM*	i	16µM*
O=C(CSc1ccc(Cl)cc1)N1CCN(c2ccc([N+](=O)[O-])cc2Cl)CC1	-23%	-62*	?	16µM*	-2%
Cc1cc(Br)ccc1NC(=O)c1ccccc1-c1ccccc1	8%	?	i	13µM*	5%
CCOC(=O)c1c(NC(=S)N2CCOCC2)sc2c1CCN(C(=O)OCC)C2	12µM*	·	i	?	9.2µM*
Cc1ccccc1CSCCNC(=O)c1ccccc1	1%	-13	i	16µM*	5%
CN(C)CCCN(C(=O)c1ccc2c(c1)CCCC2)c1nc2ccc(F)cc2s1	-29%	·	i	4.1µM*	-21%
C(=N\N(c1ccccc1)c1ccccc1)/c1ccc(N2CCOCC2)s1	6%	-22	i	i	0%
O=C(Nc1nc(-c2ccccc2)cs1)c1cccs1	-30%	-72*	i	?	-25%
Cc1ccc(S(=O)(=O)N2C[C@@H](C)[C@]3(C2)[C@H](O)[C@H](OC(=O)NC2CCCC2)C[C@H]2C(=O)N(c4ccccc4)C(=O)[C@H]23)cc1	-11%	-3	i	i	-16%
Cc1nn(-c2nnc(NC3CCCCC3)nn2)c(C)c1Br	6%	-75*	i	i	10%
Cc1ccc(-c2nnc(-c3ccc4ccccc4c3)o2)cc1	9.2µM*	-9	?	i	?
CCOC(=O)c1ccc(NC(=O)Cn2ncc(Cl)c(Cl)c2=O)cc1	4.6µM*	-100*	?	?	16µM*
C=CCc1cc(Cl)ccc1OCCN(C)C	-3%	-11	i	i	2%
COCCNC(=O)C1(C)CCCN(CCS(=O)(=O)c2ccc(C)cc2)C1 (stereo unspecified)	-3%	7	i	i	0%
COc1ccc(N2CCN(C(=O)c3cc(N4C(=O)C5C6CCC(C6)C5C4=O)ccc3Cl)CC2)cc1 (stereo unspecified)	1%	12	?	4.6µM*	0%
COc1ccc(CNC(=O)COC(=O)c2ccc(OCC3CCCO3)cc2)cc1 (stereo unspecified)	?	31	?	?	?
CN(C)CC/C=C1\c2cc(Cl)ccc2Sc2cc(F)c(F)cc21	-17%	-11	i	i	?
Cc1cccc(C(=O)Nc2nnc(S(=O)(=O)N3CCC(C)CC3)s2)c1	0%	25	i	i	-13%
CCc1ccc(NC(=O)CCc2ccc(CC)o2)cc1	0%	3	i	i	8%
COc1ccc(C(=O)Cc2ccc(OC)c(OC)c2)cc1	-4%	0	i	23µM*	-3%
COCCn1c(N)c(N(Cc2ccccc2)C(=O)c2ccc(-c3ccc(Cl)cc3)o2)c(=O)[nH]c1=O	-1%	-19	i	i	-1%
Cc1cc(=O)n(Cc2cccc(Cl)c2)c2c1c(C)nn2C	·	·	i	i	·
CN1CCN(S(=O)(=O)c2ccc(NC(=O)c3ccccc3Cl)cc2)CC1	0%	2	i	i	-4%
COc1ccc(N2CCN(C(CNC(=O)C(C)C)c3ccc4c(c3)OCO4)CC2)cc1 (stereo unspecified)	4%	3	i	i	14%
